Most compounds without a hit are left out; they make up all but 2.6% or so of the library.
eIF4H FP inh: human eIF4H binding inhibitors, primary screen, translation initiation inhibitor project, biochemical, uHTS, fluorescence polarization; Eukaryotic translation initiation factor 4H (Homo sapiens), Q15056; eIF4H fluorescence polarization binding assay; inhibition, % at 35 µM; 290,000 tested, 0.94% active; AID 2012, 2009;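 note: calls also rest on retests at 20 µM and on dose response follow-up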
PHOSPHO1 inh: PubChem AID 1565; Phosphoethanolamine/phosphocholine phosphatase (Homo sapiens), Q8TCT1; recombinant PHOSPHO1, absorbance phosphatase assay; inhibition, % at 13.3 µM; 290,000 tested, 1.1% active; in the data active = inhibition above about 60%
A3A deaminase: APOBEC3A ssDNA deaminase inhibitors, primary screen, selectivity assay for APOBEC3G inhibitor project, biochemical, FAM/TAMRA oligo cleavage fluorescence. DNA dC->dU-editing enzyme APOBEC-3A (Homo sapiens), P31941. recombinant A3A, FAM/TAMRA ssDNA deamination fluorescence. inhibition, % at 20 µM. 330,000 tested, 0.41% active. AID 493011, 2011;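 active = at least 40% inhibition at 20 µM here, with at most 30% in a related deaminase screen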;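 note: plate controls were A3A with DMSO for no effect and wells lacking A3A enzyme for full effect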
PABP polyA inh: PABP poly(A) RNA binding inhibitors, primary screen, biochemical, fluorescence polarization, uHTS; calls only at 35 µM; 290,000 tested, 1% active; AID 2014, 2009;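 note: calls also rest on retests at 20 µM and on dose response follow-up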
MLLE-PAM2 inh: inhibitors of PABP1 MLLE–PAM2 peptide binding, primary screen, biochemical, fluorescence polarization, FITC-PAM2, GST-MLLE; Polyadenylate-binding protein 1 (Homo sapiens), P11940; inhibition, % at 20 µM; 360,000 tested, 0.36% active; in the data active = inhibition above about 35%, passing the limit was not always enough;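 note: plate controls were DMSO wells with GST-MLLE for no effect and wells lacking GST-MLLE protein for full effect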
APOBEC3G inh: APOBEC3G DNA deaminase inhibitors, primary screen, biochemical, fluorescence, single-stranded DNA substrate, uHTS; DNA dC->dU-editing enzyme APOBEC-3G (Homo sapiens), Q9HC16; recombinant A3G, ssDNA deamination FAM/TAMRA fluorescence; inhibition, % at 20 µM; 330,000 tested, 0.28% active;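 active = inhibition of at least 40% at 20 µM, with no more than 30% in the related APOBEC3A deaminase screen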;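 note: plate controls were DMSO wells with A3G for no effect and wells lacking A3G enzyme for full effect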
Target sequence (Q9HC16 whole entry, looked up): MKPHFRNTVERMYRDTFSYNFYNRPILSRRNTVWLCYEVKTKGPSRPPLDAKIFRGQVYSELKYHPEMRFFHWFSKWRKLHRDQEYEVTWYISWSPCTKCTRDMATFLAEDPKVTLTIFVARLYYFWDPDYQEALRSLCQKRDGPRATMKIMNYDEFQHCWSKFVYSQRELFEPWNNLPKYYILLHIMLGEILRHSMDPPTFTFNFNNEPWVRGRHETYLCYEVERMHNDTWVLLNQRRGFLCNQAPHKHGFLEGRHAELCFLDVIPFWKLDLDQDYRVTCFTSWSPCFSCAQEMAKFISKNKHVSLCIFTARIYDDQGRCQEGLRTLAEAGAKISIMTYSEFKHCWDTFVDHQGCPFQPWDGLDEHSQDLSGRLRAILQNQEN
* marks the source's active call; other numbers are inactive results. Unless noted, the rule behind the calls is not given here.

`NS(=O)(=O)c1ccc(-c2ccc(/C=C3\NC(=S)NC3=O)o2)cc1` gave eIF4H FP inh 79*, PHOSPHO1 inh -16, A3A deaminase 0, PABP polyA inh inactive, MLLE-PAM2 inh 12 and APOBEC3G inh -3.
`COc1ccc(-n2c(Cn3nc(C(F)(F)F)cc3C)n[nH]c2=S)cc1` gave eIF4H FP inh 1, PHOSPHO1 inh 1, A3A deaminase 4, PABP polyA inh inactive, MLLE-PAM2 inh -15 and APOBEC3G inh 13.
CCCCn1c(N)c(N(CCC(C)C)C(=O)c2cc(-c3ccco3)nc3ccccc23)c(=O)[nH]c1=O was read as eIF4H FP inh 60*, PHOSPHO1 inh -2, A3A deaminase 23, PABP polyA inh active, MLLE-PAM2 inh 4 and APOBEC3G inh 10.
`COC(=O)c1nn(-c2ccc(OC)cc2)c(=O)cc1NN` gave eIF4H FP inh active, PHOSPHO1 inh -1, A3A deaminase -2, PABP polyA inh inactive, MLLE-PAM2 inh -11 and APOBEC3G inh -5.
COc1ccc(C(=O)CCN2CCC(C)CC2)cc1 was read as eIF4H FP inh -10, PHOSPHO1 inh 5, A3A deaminase 0, PABP polyA inh inactive, MLLE-PAM2 inh 44* and APOBEC3G inh -1.
S=C(Nc1ccc(N2CCOCC2)cc1)Nc1ccc2nc(-c3ccco3)c(-c3ccco3)nc2c1 was read as eIF4H FP inh inconclusive, PHOSPHO1 inh 92*, A3A deaminase 44, PABP polyA inh inconclusive, MLLE-PAM2 inh 92 and APOBEC3G inh 65.
CCCCNC(=O)C1(C)CCN1C(=O)c1cc(-c2ccccc2)cs1 (stereo unspecified) was read as MLLE-PAM2 inh -12.
Cc1ccccc1Nc1nc(Cl)c(C=O)s1 was read as eIF4H FP inh 78*, PHOSPHO1 inh 11, A3A deaminase 1, PABP polyA inh active, MLLE-PAM2 inh -38 and APOBEC3G inh -1.
For CCCCCC(=O)N1CC2(CC)CN(C(=O)CCCCC)CC(CC)(C1)C2=O the results were eIF4H FP inh 99*, PHOSPHO1 inh 46, A3A deaminase 2, PABP polyA inh active, MLLE-PAM2 inh -8 and APOBEC3G inh -3.
Screening O=[N+]([O-])c1ccccc1/C=N/Nc1nc(N2CCCC2)nc(N2CCCC2)n1 returned eIF4H FP inh 3, PHOSPHO1 inh 20, A3A deaminase 5, PABP polyA inh inactive, MLLE-PAM2 inh 4 and APOBEC3G inh 10.
For CN(Cc1ccccc1)S(=O)(=O)c1ccc(Cl)c(C(=O)N2CCOCC2)c1 the results were MLLE-PAM2 inh 4.
NC(=O)COC(=O)CCCSc1nc2ccccc2s1 was read as eIF4H FP inh -4, PHOSPHO1 inh 30, A3A deaminase 2, PABP polyA inh inactive, MLLE-PAM2 inh -15 and APOBEC3G inh -15.
For C=CCOc1ccccc1/C=c1\sc2nc(=O)c(C)nn2c1=O the results were eIF4H FP inh 69*, PHOSPHO1 inh -20, A3A deaminase 21, PABP polyA inh inactive, MLLE-PAM2 inh 16 and APOBEC3G inh 4.
Screening Cc1ccc(C(=O)O)cc1-c1ccc(/C=C2/NC(=O)N(c3ccccc3)C2=O)o1 returned eIF4H FP inh 79*, PHOSPHO1 inh 38, A3A deaminase 78, PABP polyA inh active, MLLE-PAM2 inh -14 and APOBEC3G inh 39.
For N#Cc1cnn2c(-c3ccccc3)ccnc12 the results were eIF4H FP inh 11, PHOSPHO1 inh -31, A3A deaminase -1, PABP polyA inh inactive, MLLE-PAM2 inh 1 and APOBEC3G inh -1.
For CCN1C=C(Cc2cccs2)C2=C(C1)C(c1cccs1)C(C#N)=C(N)O2 (stereo unspecified) the results were eIF4H FP inh 93*, PHOSPHO1 inh 11, A3A deaminase 0, PABP polyA inh active, MLLE-PAM2 inh -21 and APOBEC3G inh -5.
NC(=O)C1CCCNC1 (stereo unspecified) was read as eIF4H FP inh 79*, PHOSPHO1 inh 8, A3A deaminase 1, PABP polyA inh active, MLLE-PAM2 inh -2 and APOBEC3G inh -7.
`Cc1ccc(OCC(=O)Nc2cc(C(C)(C)C)on2)cc1C` gave eIF4H FP inh 3, PHOSPHO1 inh 35, A3A deaminase 0, PABP polyA inh inactive, MLLE-PAM2 inh -6 and APOBEC3G inh -6.
For S=c1[nH]nc(Nc2ccc(Cl)cc2)s1 the results were eIF4H FP inh 2, PHOSPHO1 inh 86*, A3A deaminase -3, PABP polyA inh inactive, MLLE-PAM2 inh 33 and APOBEC3G inh 18.
`Cc1nc(C(F)(F)F)ccc1C(=O)N1CCC1(C)C(=O)NS(=O)(=O)c1ccc(C#N)cc1` (stereo unspecified) gave MLLE-PAM2 inh 8.
`CCOC(=O)CCCc1sc(N)nc1-c1[nH]c(=O)[nH]c1C` gave eIF4H FP inh 7, PHOSPHO1 inh 88*, A3A deaminase -2, PABP polyA inh inactive, MLLE-PAM2 inh 30 and APOBEC3G inh 8.
Screening NC(COCc1ccccc1)c1csc(Nc2ccccn2)n1 (stereo unspecified) returned MLLE-PAM2 inh 0.
O=C(CN1C(=O)c2cccc([N+](=O)[O-])c2C1=O)NCc1ccccc1 was read as eIF4H FP inh 8, PHOSPHO1 inh 31, A3A deaminase -1, PABP polyA inh inactive, MLLE-PAM2 inh -12 and APOBEC3G inh -3.
CCOC(=O)c1ccc(N2C(=O)CC(Sc3ncccn3)C2=O)cc1 (stereo unspecified) was read as eIF4H FP inh -2, PHOSPHO1 inh 34, A3A deaminase -5, PABP polyA inh inactive, MLLE-PAM2 inh 41* and APOBEC3G inh -7.
Cn1cc(CN2CCC(CO)(CCCc3ccccc3)CC2)c(-c2ccccc2)n1 was read as eIF4H FP inh -8, PHOSPHO1 inh 3, A3A deaminase 2, PABP polyA inh inactive, MLLE-PAM2 inh 7 and APOBEC3G inh -4.
Screening Cc1ccc(C)c(CC(=O)N2CCCC(c3cc(C(=O)NCc4ccccc4)no3)C2)c1 (stereo unspecified) returned MLLE-PAM2 inh -9.
`CC(=O)NS(=O)(=O)c1ccc(N=c2ssc3c2-c2cc(C)ccc2NC3(C)C)cc1` gave eIF4H FP inh 2, PHOSPHO1 inh -4, A3A deaminase -3, PABP polyA inh inactive, MLLE-PAM2 inh -9 and APOBEC3G inh -5.
